This note sets out measurements from PubChem BioAssay (NCI).

This is part of a sample that, as a whole, favours compounds with a hit. Of some 83,000 tested, about 20% had one in any assay.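 Cells were grown in 96-well plates and exposed to the test compound at a single concentration for 48 hours; results are reported as percent growth, with values below 10 considered active.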 Activity calls are given as the source filed them.

The assay has as its system HT29 colon. Put plainly: NCI-60 one-dose screen, 48 h (100 = growth as untreated, 0 = no growth, -100 = all killed). The conditions noted are these: 10 µM unless noted.
Consider `CS(=O)(=O)c1ccc(-n2nc(C(=O)NCc3ccccc3)cc2-c2ccc(Cl)cc2)cc1`, for which the growth was 74% (inactive). As for `CCCCCCCCc1cccc(CC(=O)Nc2ccc(C)cc2C(=O)O)c1`, the growth was 35.9% [25 µM] (inactive). For `COc1ccc(-c2cc(C(=O)Oc3ccc(C=O)cc3OC)nn2-c2ccc(S(C)(=O)=O)cc2)cc1`, the growth was 110% (inactive). In the case of `O=C(NN1C(=O)/C(=C/C=C/c2ccc([N+](=O)[O-])o2)SC1=S)c1ccncc1` it was -67.2% (active); in that of `N#Cc1c(-c2ccc(F)cc2)nc(SCc2ccccc2)nc1N1CCNCC1`, -70.7% (active). Take `COc1ccc(/C=C/C(=O)c2ccc(OC)c(S(N)(=O)=O)c2)c(C(F)(F)F)c1`: the growth is 6.34% (active). As to `COc1ccccc1Nc1nnc(-c2c[nH]c3ccccc23)o1`, the growth was 7.44% (active). In the case of `COc1ccc2c(c1)N=c1c-2cc2c(O)[nH]c(=S)n2c1=O` it was 12.3% (inactive); in that of `CS(=O)(=O)Nc1cc(-c2ccc3ncnc(N4CCc5cc(F)c(Cl)cc54)c3c2)cnc1Cl`, 19.7% (inactive).

For the compound `CC(=O)Nc1ccc(S(=O)(=O)Nc2ccc(-c3ccc4c(c3)NC(=O)/C4=C\c3ccc[nH]3)cc2)cc1`, the growth was 118% (inactive). For `Cc1nn(-c2ccccc2)c2nc(C)n(CC(=O)N/N=C/c3cccc([N+](=O)[O-])c3)c(=O)c12`, the growth was 102% (inactive). The same measure for `CCC(=O)c1cc(C(=O)OC)c2ccc3c4ccccc4ccc3n12`: 73.3% (inactive); for `Cc1ccc(C(=O)Nc2cc(-n3cnc(F)c3)cc(C(F)(F)F)c2)cc1C#Cc1cnc2cccnn12`: 35.4% (inactive).
